From PubChem BioAssay AID1443 (Sanford-Burnham Center for Chemical Genomics, 2008)
The whole screen tested about 220,000 compounds, of which about 880 (0.4%) were called active.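 The calls were made as follows: active = cell killing above 50% in the first pass at 4 µM, then a duplicate retest at 5 µM averaging 50% or more; inactive = the rest.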 Many of the other results were omitted from the sample, so actives are more common in it than they were.

Assay: PPC-1 cell viability loss under TRAIL – PPC-1 cells, ATPLite luminescence, uHTS, TRAIL potentiator project, primary screen (AID 1443);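 also: plate controls were cells with TRAIL plus DMSO for no effect and medium-only wells lacking cells for full effect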
Settings: PPC-1 cells + TRAIL, active compounds read high; at 4 µM unless noted
In the case of `CC(C(=O)Nc1ccc(F)c(F)c1F)N1CCCCCC1` (stereo unspecified), the cell killing (% activity) is reported as 30.5% (inactive). In the case of `CC(CNC(=O)c1ccc(N)cc1)NC(=O)c1ccc(N)cc1` (stereo unspecified), the cell killing (% activity) is reported as 15.7% (inactive). With `Cn1c(-c2ccco2)nc2cc3ccccc3cc21` the cell killing (% activity) was 89.2% [at 5 µM] (active). With `c1ccc(-c2nc(NCc3ccco3)c3ccccc3n2)cc1` the cell killing (% activity) was 6.1% (inactive). For `Cc1[nH]n(-c2ccccc2)c(=O)c1/C=N/NC(=O)c1ccoc1C`, the cell killing (% activity) was 29.6% (inactive). With `COc1ccc(C(=O)ON=C2c3ccccc3-c3ccccc32)cc1OC` the cell killing (% activity) was 8.6% (inactive). For `Cc1c(C(=O)c2cccc([N+](=O)[O-])c2)c2ccccn2c1CCC#N`, the cell killing (% activity) was 33.6% (inactive). For `COc1ccc(-c2cn3ccc(C)cc3n2)cc1`, the cell killing (% activity) was 89% [at 5 µM] (active). With `NCCCC[C@@H]1NC(=O)[C@H](CCC(=O)O)NC(=O)c2cc([N+](=O)[O-])cc(I)c2NCC[C@@H](C(N)=O)NC1=O` the cell killing (% activity) was -6.5% (inactive). For `Cc1cc(-n2cnc(-c3cn(C)nc3C)n2)no1`, the cell killing (% activity) was -10.4% (inactive). For `Cn1c(CC2Sc3ccccc3NC2=O)nnc1SCC(=O)c1ccc(Cl)cc1` (stereo unspecified), the cell killing (% activity) was 5.2% (inactive). For `Brc1ccc2nc(N3CCCC3)sc2c1`, the cell killing (% activity) was -2.5% (inactive). For `O=C(c1ccc(F)cc1)n1c(=S)nc2ccccn21`, the cell killing (% activity) was 81.3% [at 5 µM] (active). For `CC1(C)COC(c2cccn2Cc2ccccc2Cl)=N1`, the cell killing (% activity) was 3.7% (inactive). For `CCOC(=O)c1c(/N=C/C2C(=O)CC(C)(C)CC2=O)sc(C)c1C`, the cell killing (% activity) was 14.1% (inactive). For `COc1ccc(C(=O)Nc2ccccc2C(=O)N/N=C/c2ccccc2OC)cc1`, the cell killing (% activity) was 28.7% (inactive). In the case of `Cn1nccc1NC(=O)CC(CC(=O)O)c1ccccc1` (stereo unspecified), the cell killing (% activity) is reported as 5.7% (inactive). In the case of `NS(=O)(=O)c1cccnc1Nc1cccc(Cl)c1`, the cell killing (% activity) is reported as 23% (inactive). In the case of `COCCNC(=O)/C(C#N)=C/c1cccc(OCc2ccccc2)c1`, the cell killing (% activity) is reported as 6.3% (inactive). For `O=c1oc(-c2ccccc2NS(=O)(=O)c2ccc(Cl)cc2)nc2ccccc12`, the cell killing (% activity) was -12.7% (inactive). For `Cc1cc(=O)oc2c(C(=O)c3ccccc3)c(OCC(N)=O)ccc12`, the cell killing (% activity) was 6.8% (inactive). For `COc1ccc(C2=Nc3cc(C)ccc3OC2)cc1`, the cell killing (% activity) was 52.1% (active). With `Cc1n[nH]c(=O)nc1N/N=C/c1cccs1` the cell killing (% activity) was 12.1% (inactive). With `O=C(O)c1ccc(N/N=C/c2cn(-c3ccccc3)nc2-c2cccs2)cc1` the cell killing (% activity) was 79% [at 5 µM] (active). For `CCOc1ccc(/C=N/Nc2nncc(-c3ccccc3)n2)cc1OC`, the cell killing (% activity) was -7.3% (inactive). In the case of `C=CCN(C(=O)Nc1ccc2c(c1)nc(C)n2C)c1ccccc1`, the cell killing (% activity) is reported as 14.1% (inactive). With `CC1CC(=S)Nc2ccccc2N1Cc1ccccc1` (stereo unspecified) the cell killing (% activity) was 16% (inactive). With `C=C(C)CNC(=S)Nc1ccc(S(=O)(=O)Nc2cnc3ccccc3n2)cc1` the cell killing (% activity) was 12.5% (inactive). For `CCOC(=O)CSc1nnc(-c2ccc([N+](=O)[O-])cc2)o1`, the cell killing (% activity) was 7.7% (inactive). For `Cc1cc(C)c(C)c(S(=O)(=O)N[C@@H](C)C(=O)OC(C)C(=O)NC(N)=O)c1C` (stereo partly specified), the cell killing (% activity) was 18.2% (inactive). With `COC(=O)C(=Nc1ccccc1)/C(C(=O)C(=O)N(C)c1ccccc1)=C(\O)c1ccc(Cl)cc1` the cell killing (% activity) was -15.5% (inactive). With `CCOc1ccc(CN2CCN(Cc3ccon3)CC2CCO)cc1` (stereo unspecified) the cell killing (% activity) was 8.1% (inactive). With `COc1cccc(CNC(=O)CCC2CCCN(C(=O)c3cc(C)[nH]n3)C2)c1` (stereo unspecified) the cell killing (% activity) was 12.1% (inactive). In the case of `O=C(NCCCN1CCN(c2ccc(F)cc2)CC1)Nc1ccc([N+](=O)[O-])cc1`, the cell killing (% activity) is reported as -6.5% (inactive). For `Cn1c(=NC(=O)CSCC(=O)N2CCOCC2)sc2ccccc21`, the cell killing (% activity) was 11.5% (inactive). With `O=C(COC(=O)c1ccc(Cl)nc1)NCc1ccc2c(c1)OCO2` the cell killing (% activity) was -2.9% (inactive). For `O=C(CSc1nnc(C2CC2)n1Cc1ccccc1)Nc1cccnc1Cl`, the cell killing (% activity) was 9.8% (inactive). In the case of `Cc1cc(C)c2c(NC(=O)C3CC3)nn(C)c2n1`, the cell killing (% activity) is reported as 0.3% (inactive). With `O=c1c2ccccc2cnn1Cc1n[nH]c(=S)n1-c1ccccc1F` the cell killing (% activity) was 17.1% (inactive). In the case of `COc1cc(C2C(N3C(=O)c4ccccc4C3=O)C(=O)N2c2ccc(C)c(C)c2)cc(OC)c1OC` (stereo unspecified), the cell killing (% activity) is reported as 0.4% (inactive). In the case of `Cc1noc(C)c1S(=O)(=O)N(C)Cc1ccccc1`, the cell killing (% activity) is reported as 17.3% (inactive). With `Cc1sc2nc(COC(=O)C(NC(=O)c3ccc(Cl)cc3Cl)C(C)C)[nH]c(=O)c2c1C` (stereo unspecified) the cell killing (% activity) was 2.9% (inactive). For `COc1ccc(C2=NOC3(CC(=O)N(c4ccc(C)cc4)C3=O)C2)cc1` (stereo unspecified), the cell killing (% activity) was 12.3% (inactive). For `O=C(CCl)Nc1cccc(CP(=O)(c2ccccc2)c2ccccc2)c1`, the cell killing (% activity) was -1.1% (inactive). With `CCn1cc(CN2CCCC(CNS(=O)(=O)Cc3ccccc3)C2)cn1` (stereo unspecified) the cell killing (% activity) was 14.8% (inactive). In the case of `C=CCn1c(C)cc(C2=NNC(=NCC)SC2)c1C`, the cell killing (% activity) is reported as 88.8% [at 5 µM] (active). In the case of `O=c1oc(/C=C/c2ccccc2)nc2ccccc12`, the cell killing (% activity) is reported as 53% [at 5 µM] (active). In the case of `CCOC(=O)c1nnn2c1nc(N1CCN(c3ccccc3)CC1)c1ccccc12`, the cell killing (% activity) is reported as 3.6% (inactive). For `COC(=O)c1ccc(COc2cc([N+](=O)[O-])cc3cccnc23)cc1`, the cell killing (% activity) was -4.2% (inactive). With `Fc1ccccc1Cn1cnc(NC(=S)NCCc2ccccc2)n1` the cell killing (% activity) was 23.7% (inactive). In the case of `O=S(=O)(Nc1ccc(OC(F)(F)F)cc1)c1cccc2nonc12`, the cell killing (% activity) is reported as 7.3% (inactive). With `O=C(CCN1C(=O)C2C3C=CC(C3)C2C1=O)Oc1ccc2ccccc2c1` (stereo unspecified) the cell killing (% activity) was 9.1% (inactive). For `Nc1nc(NCC2CCCO2)nc(Nc2ccccc2F)c1[N+](=O)[O-]` (stereo unspecified), the cell killing (% activity) was 2.1% (inactive). For `O=C(COC(=O)c1ccc(S(=O)(=O)Nc2ccccc2)cc1)NCC1CCCO1` (stereo unspecified), the cell killing (% activity) was 14.7% (inactive). In the case of `Cc1ccc(NS(=O)(=O)c2ccc(N/N=C/c3ccccc3OCC(=O)O)c([N+](=O)[O-])c2)c(C)c1`, the cell killing (% activity) is reported as -2.4% (inactive). With `Clc1ccc(-c2cc(-c3ccccn3)on2)c(Cl)c1` the cell killing (% activity) was 88% [at 5 µM] (active). For `CC(=O)c1ccc(NC(=O)C2CC(=O)Nc3nc4ccccc4n32)cc1` (stereo unspecified), the cell killing (% activity) was 27.4% (inactive). For `O=C(Nc1ccc(S(=O)(=O)Nc2nccs2)cc1)c1cccc(S(=O)(=O)N2CCOCC2)c1`, the cell killing (% activity) was 10.1% (inactive). In the case of `O=C(/C=C\c1cn(-c2ccccc2)nc1-c1cccs1)N1CCOCC1`, the cell killing (% activity) is reported as 5.8% (inactive). With `COc1ccc(/C(C)=N/N2CCOCC2)c(O)c1` the cell killing (% activity) was -10.1% (inactive). For `COc1cc(/C=N/Nc2nn3cnnc3c3ccccc23)cc(OC)c1OC`, the cell killing (% activity) was 58.2% (active). With `Cc1nc(-c2ccc(Cl)cc2)sc1C(=O)NN` the cell killing (% activity) was 59.4% [at 5 µM] (active). For `O=C(NCc1ccccn1)c1cc(-c2ccccc2Cl)on1`, the cell killing (% activity) was 24.5% (inactive). With `S=c1[nH]nc(-c2ccco2)n1/N=C/c1ccccc1` the cell killing (% activity) was 8% (inactive). With `COc1cccc(C(=O)n2ccc(-c3cccs3)n2)c1` the cell killing (% activity) was -11.4% (inactive). For `CCOC(=O)c1sc2nc(C)nc(Nc3ccc(OC)c(OC)c3)c2c1C`, the cell killing (% activity) was -11.6% (inactive). For `COc1ccc(-c2noc(-c3cccc(OC)c3OC)n2)cc1OC`, the cell killing (% activity) was 18.8% (inactive). With `CN1CCN(CC#CCC2(O)c3ccccc3-c3ccccc32)CC1` the cell killing (% activity) was 1.7% (inactive). With `Cc1ccc(C(=O)NNC2=Nc3cc([N+](=O)[O-])ccc3OC2)cc1` the cell killing (% activity) was -2.5% (inactive). For `O=C(N/N=C/C=C/c1ccco1)c1cccs1`, the cell killing (% activity) was 24.4% (inactive). With `COC(=O)[C@H](CC(C)C)NC(=O)N1CCCCC1C` (stereo partly specified) the cell killing (% activity) was 8.6% (inactive). In the case of `COCCNc1nc(-c2ccccc2)nc2c1oc1ccccc12`, the cell killing (% activity) is reported as 8.8% (inactive). In the case of `Cc1cc(C)c2nc(NC(=O)c3ccc4c(c3)OCO4)sc2c1`, the cell killing (% activity) is reported as 4.5% (inactive). For `S=c1[nH]nc(/C=C/c2ccccc2)o1`, the cell killing (% activity) was -2.3% (inactive). With `O=C(O)/C(=C/c1cccnc1)NC(=O)c1ccccc1` the cell killing (% activity) was 9% (inactive). For `Cc1ccc(/C=N/NC(=O)CSc2ccccn2)o1`, the cell killing (% activity) was 28% (inactive). With `CS(=O)(=O)Nc1cccc(-c2cn3ccccc3n2)c1` the cell killing (% activity) was 4.6% (inactive). For `COc1ccc(-c2cn3cccnc3n2)cc1`, the cell killing (% activity) was 13.9% (inactive). In the case of `Cc1ccc2nsnc2c1S(=O)(=O)N1CCCC1C(=O)O` (stereo unspecified), the cell killing (% activity) is reported as 13.9% (inactive). In the case of `Cc1ccc(-c2cc(C(=O)N/N=C/C=C/c3ccco3)c3ccccc3n2)cc1C`, the cell killing (% activity) is reported as 55.7% [at 5 µM] (active). In the case of `c1c2c(cc3sc(N4CCCCC4)nc13)OCCO2`, the cell killing (% activity) is reported as 65.8% (active). For `c1ccc(-c2noc(-c3cccs3)n2)nc1`, the cell killing (% activity) was 31.1% (inactive). In the case of `O=C(OCC1O[C@@H](OC(=O)c2cc(O)c(O)c(O)c2)[C@@H](OC(=O)c2cc(O)c(O)c(O)c2)[C@@H](OC(=O)c2cc(O)c(O)c(O)c2)[C@@H]1OC(=O)c1cc(O)c(O)c(O)c1)c1cc(O)c(O)c(O)c1` (stereo partly specified), the cell killing (% activity) is reported as -9.9% (inactive). In the case of `Cn1c(=NC(=O)CSCC(=O)N2CCCCC2)sc2ccccc21`, the cell killing (% activity) is reported as 21.3% (inactive). With `CC(C)(O)C#Cc1ncc(C(F)(F)F)cc1Cl` the cell killing (% activity) was 3.1% (inactive). In the case of `COc1ccc2cc(-c3[nH]ncc3CNCCn3nc(C)cc3C)ccc2c1`, the cell killing (% activity) is reported as 0.6% (inactive). In the case of `COc1ccc(Cn2c(O)c(/C=C3/C=CC=N3)c(=O)[nH]c2=O)cc1`, the cell killing (% activity) is reported as 5.9% (inactive). In the case of `COc1ccc(CCNC2=CC(=O)CC(C)(C)C2)cc1`, the cell killing (% activity) is reported as 14.5% (inactive). For `Cc1nc2cc(NC(=O)Nc3cccc(F)c3)ccc2n1C`, the cell killing (% activity) was 54.1% [at 5 µM] (active). In the case of `O=C(Cn1c(=S)nc2ccccn21)N1CCc2ccccc2C1`, the cell killing (% activity) is reported as -12% (inactive). For `Cc1cc(C2=NNC(=Nc3ccc(S(=O)(=O)N4CCOCC4)cc3)SC2)c(C)n1CC1CCCO1` (stereo unspecified), the cell killing (% activity) was 8.5% (inactive). In the case of `CCOC(=O)c1cc(C)nc(S(C)(=O)=O)c1C#N`, the cell killing (% activity) is reported as 19.4% (inactive). In the case of `COc1ccc(-c2cn3ccsc3n2)cc1`, the cell killing (% activity) is reported as 46.2% (inactive). With `O=C1CSC(c2ccccc2)N1c1nc(-c2ccc(Cl)cc2Cl)cs1` (stereo unspecified) the cell killing (% activity) was 27.7% (inactive). In the case of `Cc1ccsc1/C=N/Nc1ccc(Cl)nn1`, the cell killing (% activity) is reported as -6.9% (inactive). With `Oc1ccc(-c2[nH]ncc2-c2nc3ccccc3s2)c(O)c1` the cell killing (% activity) was 14.3% (inactive).
